Common to all, as to assay: DAPPL (digital affinity profiling via proximity ligation, sequencing); 10 mM Tris-HCl pH 7.5, 50 mM NaCl, 1 mM DTT, 4% glycerol, room temperature, 30 min; GST-TFs on glutathione beads, 16-mer random dsDNA library, 0.1% formaldehyde crosslink after washing; high values mean tight binding
One test concerns the target T1, FEV (Homo sapiens, UniProt Q99581 1-238).
T1 sequence: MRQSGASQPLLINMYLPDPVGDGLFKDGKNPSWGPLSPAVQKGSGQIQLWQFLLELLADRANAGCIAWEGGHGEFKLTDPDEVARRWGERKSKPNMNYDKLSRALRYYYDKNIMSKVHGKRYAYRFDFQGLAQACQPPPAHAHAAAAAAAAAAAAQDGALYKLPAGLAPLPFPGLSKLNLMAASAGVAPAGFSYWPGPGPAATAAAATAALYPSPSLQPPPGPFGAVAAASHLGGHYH
The note with it: protein: recombinant; tags: N-terminal GST; dsDNA, one strand shown. The method, boiled down:
(§1)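 A tag-only sample was pooled with DNA-barcoded human transcription factors that had been expressed in yeast as GST fusions and captured on glutathione beads. The pools were incubated for 30 min at room temperature with 200 nmole of a random double-stranded 16-mer DNA library in Tris/NaCl/DTT/glycerol buffer, then washed, crosslinked with 0.1% formaldehyde, proximity-ligated (BsaI/T4 ligase, 1 h, 37 °C), PCR-amplified and sequenced on an Illumina NextSeq500. Binding signal is each hexamer's read frequency for a factor divided by its frequency for the tag-only sample.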

The target of another test is ETV5 (Homo sapiens, UniProt P41161 1-510). The note with it: protein: recombinant; tags: N-terminal GST; dsDNA, one strand shown. An outline of the steps:
as §1

In a further test the target is HSF1 (Homo sapiens, UniProt Q00613 1-529). The note with it: protein: recombinant; tags: N-terminal GST; chain copies: 3; dsDNA, one strand shown. An outline of the steps: as §1
Sequence of HSF1 (Q00613 whole entry): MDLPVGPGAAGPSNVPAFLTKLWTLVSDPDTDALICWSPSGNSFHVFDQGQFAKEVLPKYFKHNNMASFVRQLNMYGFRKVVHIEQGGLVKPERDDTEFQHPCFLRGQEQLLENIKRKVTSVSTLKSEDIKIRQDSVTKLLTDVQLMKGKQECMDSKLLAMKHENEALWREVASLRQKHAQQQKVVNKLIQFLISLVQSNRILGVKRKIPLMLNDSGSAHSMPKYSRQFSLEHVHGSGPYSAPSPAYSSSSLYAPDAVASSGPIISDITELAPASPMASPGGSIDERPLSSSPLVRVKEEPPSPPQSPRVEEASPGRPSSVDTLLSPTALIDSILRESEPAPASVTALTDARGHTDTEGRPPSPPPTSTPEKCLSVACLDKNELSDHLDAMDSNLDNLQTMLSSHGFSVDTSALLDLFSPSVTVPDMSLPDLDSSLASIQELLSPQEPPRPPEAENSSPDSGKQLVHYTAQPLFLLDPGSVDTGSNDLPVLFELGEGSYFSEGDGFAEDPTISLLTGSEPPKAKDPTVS
In another test the target is T2, SPIC (Homo sapiens, UniProt Q8N5J4 1-248).
T2 sequence: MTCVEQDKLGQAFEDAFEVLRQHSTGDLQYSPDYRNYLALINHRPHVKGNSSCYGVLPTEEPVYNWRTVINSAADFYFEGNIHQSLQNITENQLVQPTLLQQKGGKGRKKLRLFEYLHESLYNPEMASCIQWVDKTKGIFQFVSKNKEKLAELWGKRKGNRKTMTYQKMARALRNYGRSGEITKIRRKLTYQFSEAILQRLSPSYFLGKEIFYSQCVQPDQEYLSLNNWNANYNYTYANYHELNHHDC
The note with it: protein: recombinant; tags: N-terminal GST; dsDNA, one strand shown. The method, boiled down:
as §1

For another test, the target named is ELF4 (Homo sapiens, UniProt Q99607 1-663). The note with it: protein: recombinant; tags: N-terminal GST; dsDNA, one strand shown. An outline of the steps: as §1
Sequence of ELF4 (Q99607 whole entry): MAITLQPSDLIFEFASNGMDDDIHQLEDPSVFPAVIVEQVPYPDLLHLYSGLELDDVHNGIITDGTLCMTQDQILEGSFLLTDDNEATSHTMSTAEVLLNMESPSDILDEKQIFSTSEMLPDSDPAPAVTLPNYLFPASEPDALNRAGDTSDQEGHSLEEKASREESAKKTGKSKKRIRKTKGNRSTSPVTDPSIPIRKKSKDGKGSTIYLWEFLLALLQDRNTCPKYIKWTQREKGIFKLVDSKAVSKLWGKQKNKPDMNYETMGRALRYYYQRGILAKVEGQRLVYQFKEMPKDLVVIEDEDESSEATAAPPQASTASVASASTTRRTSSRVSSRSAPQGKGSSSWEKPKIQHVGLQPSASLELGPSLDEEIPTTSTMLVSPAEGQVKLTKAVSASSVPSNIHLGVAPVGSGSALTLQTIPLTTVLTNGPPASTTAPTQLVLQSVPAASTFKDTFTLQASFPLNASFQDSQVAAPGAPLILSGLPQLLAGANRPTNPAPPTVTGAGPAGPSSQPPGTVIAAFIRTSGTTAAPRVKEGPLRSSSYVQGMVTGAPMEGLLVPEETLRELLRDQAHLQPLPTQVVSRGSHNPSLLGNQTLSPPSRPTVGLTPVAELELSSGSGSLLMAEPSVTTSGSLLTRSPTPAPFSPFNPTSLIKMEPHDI
The target of a further test is T3, ELK4 (Homo sapiens, UniProt P28324-2 1-405).
T3 sequence: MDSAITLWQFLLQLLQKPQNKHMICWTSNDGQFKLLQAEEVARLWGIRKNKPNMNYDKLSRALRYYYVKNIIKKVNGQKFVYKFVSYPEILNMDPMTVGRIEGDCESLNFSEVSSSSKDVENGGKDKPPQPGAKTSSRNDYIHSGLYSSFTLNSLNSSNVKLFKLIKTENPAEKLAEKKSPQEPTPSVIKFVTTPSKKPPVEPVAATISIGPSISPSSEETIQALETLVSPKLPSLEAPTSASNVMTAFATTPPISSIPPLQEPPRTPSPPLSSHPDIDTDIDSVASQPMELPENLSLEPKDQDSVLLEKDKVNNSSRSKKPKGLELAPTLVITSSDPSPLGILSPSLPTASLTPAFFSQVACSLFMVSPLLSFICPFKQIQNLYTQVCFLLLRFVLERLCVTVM
The note with it: protein: recombinant; tags: N-terminal GST; dsDNA, one strand shown. An outline of the steps: as §1

The next test concerns the target T4, ETV2 (Homo sapiens, UniProt O00321 1-342).
T4 sequence: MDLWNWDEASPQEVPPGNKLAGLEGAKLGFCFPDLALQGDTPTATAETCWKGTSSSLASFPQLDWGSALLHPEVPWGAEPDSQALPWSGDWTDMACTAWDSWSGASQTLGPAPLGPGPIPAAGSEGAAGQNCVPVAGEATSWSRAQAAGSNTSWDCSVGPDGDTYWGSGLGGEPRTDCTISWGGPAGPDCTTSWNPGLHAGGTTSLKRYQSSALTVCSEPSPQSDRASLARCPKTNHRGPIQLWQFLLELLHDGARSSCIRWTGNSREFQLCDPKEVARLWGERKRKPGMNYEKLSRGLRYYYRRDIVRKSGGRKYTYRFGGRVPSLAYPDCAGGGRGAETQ
The note with it: protein: recombinant; tags: N-terminal GST; dsDNA, one strand shown. The method, boiled down:
as §1

Another test has as its target T5, ELF3 (Homo sapiens, UniProt P78545 1-371).
T5 sequence: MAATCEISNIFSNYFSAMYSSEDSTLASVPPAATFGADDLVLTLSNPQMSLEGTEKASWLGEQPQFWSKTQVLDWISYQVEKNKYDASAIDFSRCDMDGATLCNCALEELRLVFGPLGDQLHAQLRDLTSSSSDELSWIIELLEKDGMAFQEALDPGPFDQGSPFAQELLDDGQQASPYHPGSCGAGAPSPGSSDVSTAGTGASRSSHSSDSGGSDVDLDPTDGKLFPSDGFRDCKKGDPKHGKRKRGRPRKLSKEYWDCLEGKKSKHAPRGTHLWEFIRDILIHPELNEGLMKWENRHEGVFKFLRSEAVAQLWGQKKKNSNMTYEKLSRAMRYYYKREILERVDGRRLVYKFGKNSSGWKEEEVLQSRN
The note with it: protein: recombinant; tags: N-terminal GST; dsDNA, one strand shown. The method, boiled down:
as §1

In the next test the target is CRX (Homo sapiens, UniProt O43186 1-299). The note with it: protein: recombinant; tags: N-terminal GST; dsDNA, one strand shown. An outline of the steps:
as §1

Another test concerns the target ETV1 (Homo sapiens, UniProt P50549 1-477). The note with it: protein: recombinant; tags: N-terminal GST; dsDNA, one strand shown. An outline of the steps:
as §1

Seven sequences from publication PMC7862700, “An all-to-all approach to the identification of sequence-specific readers for epigenetic DNA modifications on cytosine” can be followed below.

Sequence of ETV5 (P41161 whole entry): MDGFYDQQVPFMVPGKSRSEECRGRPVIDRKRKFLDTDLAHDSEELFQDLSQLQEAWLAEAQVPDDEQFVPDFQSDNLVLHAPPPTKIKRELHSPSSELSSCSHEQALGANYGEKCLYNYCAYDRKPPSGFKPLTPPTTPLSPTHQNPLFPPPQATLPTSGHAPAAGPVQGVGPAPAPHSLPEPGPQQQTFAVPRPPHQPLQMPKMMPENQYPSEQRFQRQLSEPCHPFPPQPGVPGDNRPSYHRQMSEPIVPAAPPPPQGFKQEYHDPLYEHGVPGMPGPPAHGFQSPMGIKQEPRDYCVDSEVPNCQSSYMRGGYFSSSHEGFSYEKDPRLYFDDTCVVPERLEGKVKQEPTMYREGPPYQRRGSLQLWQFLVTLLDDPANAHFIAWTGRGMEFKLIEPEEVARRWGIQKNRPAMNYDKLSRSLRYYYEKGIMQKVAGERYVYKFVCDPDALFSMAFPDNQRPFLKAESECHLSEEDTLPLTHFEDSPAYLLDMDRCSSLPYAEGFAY
Sequence of ETV1 (P50549 whole entry): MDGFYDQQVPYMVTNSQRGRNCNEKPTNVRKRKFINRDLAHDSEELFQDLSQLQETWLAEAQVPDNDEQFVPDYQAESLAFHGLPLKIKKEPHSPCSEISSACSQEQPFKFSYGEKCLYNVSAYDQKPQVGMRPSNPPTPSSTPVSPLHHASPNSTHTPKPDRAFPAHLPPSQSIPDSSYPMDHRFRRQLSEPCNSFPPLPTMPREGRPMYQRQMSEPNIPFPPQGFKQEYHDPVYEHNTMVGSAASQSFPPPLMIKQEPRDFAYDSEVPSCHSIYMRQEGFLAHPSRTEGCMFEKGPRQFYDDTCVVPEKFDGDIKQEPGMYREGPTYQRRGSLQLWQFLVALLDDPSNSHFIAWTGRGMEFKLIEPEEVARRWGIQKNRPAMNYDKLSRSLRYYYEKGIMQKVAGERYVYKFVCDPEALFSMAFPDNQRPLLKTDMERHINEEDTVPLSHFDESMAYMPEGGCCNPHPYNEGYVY
Sequence of CRX (O43186 whole entry): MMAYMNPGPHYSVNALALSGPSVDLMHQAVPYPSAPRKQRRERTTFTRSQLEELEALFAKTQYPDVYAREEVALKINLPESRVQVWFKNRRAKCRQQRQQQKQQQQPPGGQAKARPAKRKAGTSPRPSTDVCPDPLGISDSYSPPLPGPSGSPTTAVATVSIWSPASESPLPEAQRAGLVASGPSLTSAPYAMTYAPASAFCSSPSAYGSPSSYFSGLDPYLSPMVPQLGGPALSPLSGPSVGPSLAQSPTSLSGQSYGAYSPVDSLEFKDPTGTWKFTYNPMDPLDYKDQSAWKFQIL

For the sequence TACGAC, the binding signal with FEV is 1.28 fold enrichment (6-mer frequency, TF over GST control); with ETV5 it was 1.18 fold enrichment (6-mer frequency, TF over GST control); with HSF1, 1.14 fold enrichment (6-mer frequency, TF over GST control); with SPIC, 1.22 fold enrichment (6-mer frequency, TF over GST control); in the test with ELF4 it was 1.34 fold enrichment (6-mer frequency, TF over GST control); with ELK4 it was 1.3 fold enrichment (6-mer frequency, TF over GST control). Further, the binding signal with ETV2 is 1.51 fold enrichment (6-mer frequency, TF over GST control); with ELF3, 1.31 fold enrichment (6-mer frequency, TF over GST control); with CRX, 1.25 fold enrichment (6-mer frequency, TF over GST control); with ETV1 it was 1.37 fold enrichment (6-mer frequency, TF over GST control).
Turning to TAATTT, the binding signal with FEV was 1.35 fold enrichment (6-mer frequency, TF over GST control); in the test with ETV5, 1.46 fold enrichment (6-mer frequency, TF over GST control); with HSF1, 1.64 fold enrichment (6-mer frequency, TF over GST control); in the test with SPIC, 1.41 fold enrichment (6-mer frequency, TF over GST control); with ELF4, 1.36 fold enrichment (6-mer frequency, TF over GST control); with ELK4 it was 1.38 fold enrichment (6-mer frequency, TF over GST control). In addition, the binding signal is 1.58 fold enrichment (6-mer frequency, TF over GST control) with ETV2; 1.49 fold enrichment (6-mer frequency, TF over GST control) with ELF3; 2.03 fold enrichment (6-mer frequency, TF over GST control) in the test with CRX; 1.35 fold enrichment (6-mer frequency, TF over GST control) with ETV1.
In the case of TCTCTC, the binding signal with FEV is 1.21 fold enrichment (6-mer frequency, TF over GST control); with ETV5 it was 1.27 fold enrichment (6-mer frequency, TF over GST control); with HSF1, 1.59 fold enrichment (6-mer frequency, TF over GST control); with SPIC it was 1.36 fold enrichment (6-mer frequency, TF over GST control); with ELF4, 1.44 fold enrichment (6-mer frequency, TF over GST control); with ELK4, 1.38 fold enrichment (6-mer frequency, TF over GST control). In addition, the binding signal in the test with ETV2 is 1.34 fold enrichment (6-mer frequency, TF over GST control); in the test with ELF3, 1.39 fold enrichment (6-mer frequency, TF over GST control); in the test with CRX it was 1.35 fold enrichment (6-mer frequency, TF over GST control); with ETV1 it was 1.3 fold enrichment (6-mer frequency, TF over GST control).
As to TAAATG, the binding signal with FEV is 1.18 fold enrichment (6-mer frequency, TF over GST control); with ETV5, 1.38 fold enrichment (6-mer frequency, TF over GST control); with HSF1, 1.37 fold enrichment (6-mer frequency, TF over GST control); with SPIC, 1.46 fold enrichment (6-mer frequency, TF over GST control); with ELF4, 1.25 fold enrichment (6-mer frequency, TF over GST control); with ELK4, 1.39 fold enrichment (6-mer frequency, TF over GST control). For the same sequence, the binding signal with ETV2 was 1.31 fold enrichment (6-mer frequency, TF over GST control); in the test with ELF3 it was 1.34 fold enrichment (6-mer frequency, TF over GST control); with CRX it was 1.69 fold enrichment (6-mer frequency, TF over GST control); with ETV1, 1.37 fold enrichment (6-mer frequency, TF over GST control).
As to ATGCAA, the binding signal with FEV was 1.23 fold enrichment (6-mer frequency, TF over GST control); with ETV5, 1.25 fold enrichment (6-mer frequency, TF over GST control); in the test with HSF1, 1.08 fold enrichment (6-mer frequency, TF over GST control); in the test with SPIC, 1.11 fold enrichment (6-mer frequency, TF over GST control); with ELF4, 1.25 fold enrichment (6-mer frequency, TF over GST control); with ELK4, 1.32 fold enrichment (6-mer frequency, TF over GST control). The binding signal was 1.26 fold enrichment (6-mer frequency, TF over GST control) with ETV2; 1.36 fold enrichment (6-mer frequency, TF over GST control) with ELF3; 1.07 fold enrichment (6-mer frequency, TF over GST control) with CRX; 1.26 fold enrichment (6-mer frequency, TF over GST control) with ETV1.
As to CCAAAA, the binding signal with FEV was 1.2 fold enrichment (6-mer frequency, TF over GST control); with ETV5 it was 1.19 fold enrichment (6-mer frequency, TF over GST control); with HSF1, 1.17 fold enrichment (6-mer frequency, TF over GST control); with SPIC, 1.05 fold enrichment (6-mer frequency, TF over GST control); in the test with ELF4, 1.19 fold enrichment (6-mer frequency, TF over GST control); with ELK4, 1.05 fold enrichment (6-mer frequency, TF over GST control). Also, the binding signal in the test with ETV2 is 1.28 fold enrichment (6-mer frequency, TF over GST control); with ELF3 it was 1.03 fold enrichment (6-mer frequency, TF over GST control); in the test with CRX, 1.06 fold enrichment (6-mer frequency, TF over GST control); with ETV1, 1.18 fold enrichment (6-mer frequency, TF over GST control).
As to TTGCCC, the binding signal with FEV was 1.46 fold enrichment (6-mer frequency, TF over GST control); with ETV5 it was 1.32 fold enrichment (6-mer frequency, TF over GST control); with HSF1, 1.2 fold enrichment (6-mer frequency, TF over GST control); with SPIC, 1.28 fold enrichment (6-mer frequency, TF over GST control); with ELF4 it was 1.4 fold enrichment (6-mer frequency, TF over GST control); with ELK4, 1.42 fold enrichment (6-mer frequency, TF over GST control). Further, the binding signal with ETV2 is 1.25 fold enrichment (6-mer frequency, TF over GST control); with ELF3 it was 1.33 fold enrichment (6-mer frequency, TF over GST control); with CRX, 1.2 fold enrichment (6-mer frequency, TF over GST control); with ETV1 it was 1.22 fold enrichment (6-mer frequency, TF over GST control).
